The values below come from PubChem BioAssay (EPA / NIEHS).

The nature of assay [1]: ATG_TAL_CIS: Attagene CIS-FACTORIAL HepG2 Assay for human TAL Basal Promoter (AID 2282966; active = hit-call score of the fitted dose curve at least 0.9, where 1 is the maximum; inactive = score below 0.9;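 also: background control endpoint measuring basal TAL promoter reporter mRNA not a specific factor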). The settings on record: HepG2 Attagene cis-factorial TAL promoter reporter; actives raise or lower the signal. A digest of the protocol: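 Basal-promoter background-control endpoint from a multiplexed HepG2 reporter panel. Cells were exposed 24 h, then reporter mRNA was read by RT-PCR/CE fluorescence and fitted in both directions relative to DMSO.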

Assay [2] in a line: ATG_TGFb_CIS: Attagene CIS-FACTORIAL HepG2 Assay for human Transforming Growth Factor (TGF) (AID 2282967; active = hit-call score of the fitted dose curve at least 0.9, where 1 is the maximum; inactive = score below 0.9). Conditions: HepG2 Attagene CIS TGFb reporter, mRNA transcription; actives raise or lower the signal. In short, it runs like this: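 Cells were dosed for 24 hours, after which total RNA was reverse-transcribed and reporter sequences amplified, labeled and sized by capillary electrophoresis. Activity was fitted in both directions against DMSO.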

Assay [3] has as its target Nuclear receptor subfamily 1 group I member 3 (Homo sapiens) (UniProt Q14994). The assay is described as follows: ATG_CAR_TRANS: Attagene TRANS-FACTORIAL HepG2 Assay for human Constitutive Androstane Receptor (CAR) (AID 2282969).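 Also: activators raise reporter mRNA above DMSO so AC50 marks induction.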 The settings on record: HepG2 Attagene TRANS-FACTORIAL CAR reporter. A digest of the protocol:
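Signal is reporter mRNA induction relative to DMSO, measured 24 h after dosing by RT-PCR with fluorescent primer extension and capillary electrophoresis. Human HepG2 liver cells carried transiently transfected chimeric NR-Gal4/GAL4-UAS reporter constructs.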

Assay [4] concerns the target Steroid hormone receptor ERR1 (Homo sapiens) (UniProt P11474). The experiment in a line: ATG_ERRa_TRANS: Attagene TRANS-FACTORIAL HepG2 Assay for human Estrogen-Related Receptor alpha (ERRa) (AID 2282971). Conditions: HepG2 Attagene TRANS reporter, ERRa transactivation. A digest of the protocol: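 HepG2 cells transiently transfected with GAL4-UAS reporter units and chimeric NR-Gal4 constructs; after 24 hour compound incubation, reporter mRNA quantified by RT-PCR, fluorescent labelling and capillary electrophoresis, gain of signal versus DMSO.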

Assay [5] has as its target X-box-binding protein 1 (Homo sapiens) (UniProt P17861). The assay is described as follows: ATG_Xbp1_CIS: Attagene CIS-FACTORIAL HepG2 Assay for human X-box Binding Protein 1 (XBP1) (AID 2282972; active = hit-call score of the fitted dose curve at least 0.9, where 1 is the maximum; inactive = score below 0.9). The settings on record: HepG2 XBP1 cis-element reporter, Attagene multiplex; actives raise or lower the signal. In short, it runs like this:
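Read-out: fluorescent reporter mRNA fragments resolved by capillary electrophoresis after RT-PCR. Human HepG2 liver cells carried transfected cis-promoter reporter units and were exposed to chemicals for 24 hours. Gain or loss of signal fitted relative to DMSO baseline.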

A short description of assay [6]: ATG_M_19_TRANS: Attagene TRANS-FACTORIAL HepG2 Assay for M19 Transcription Factor (Internal Marker) (AID 2282974). Conditions: HepG2 Attagene TRANS-FACTORIAL M19 internal marker reporter. A digest of the protocol: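 Fluorescence of 6-FAM-labelled reporter cDNA fragments, separated by capillary electrophoresis, served as the readout. These derived from HepG2 cells carrying transfected GAL4-UAS reporter units after 24 h dosing, with DMSO as negative control.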

A short description of assay [7]: ATG_GAL4_TRANS: Attagene TRANS-FACTORIAL HepG2 Assay for GAL4 (Internal Marker) (AID 2282976). The settings on record: HepG2 Attagene TRANS GAL4 internal marker reporter. In short, it runs like this:
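Background-control readout: GAL4-UAS reporter transcript in transiently transfected HepG2 cells after 24 h compound exposure. Measured by RT-PCR, 6-FAM primer extension, HpaI digest and capillary electrophoresis; gain-of-signal fit versus DMSO.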

Assay [8] has as its target Estrogen-related receptor gamma (Homo sapiens) (UniProt P62508). The experiment in a line: ATG_ERRg_TRANS: Attagene TRANS-FACTORIAL HepG2 Assay for human Estrogen-Related Receptor gamma (ERRg) (AID 2282977).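 Also: hits increase reporter signal over DMSO so potencies reflect activators.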 The settings on record: HepG2 Attagene TRANS reporter, ERRg transactivation. In short, it runs like this:
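Exogenous NR-Gal4 chimera activity measured as reporter transcript induction after 24 h in transiently transfected HepG2 cells. RNA reverse-transcribed, PCR-amplified, 6-FAM-labelled and resolved by capillary electrophoresis; increase over DMSO baseline.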

For assay [9], the target named is Glucocorticoid receptor (Homo sapiens) (UniProt P04150). The assay is described as follows: ATG_GR_TRANS: Attagene TRANS-FACTORIAL HepG2 Assay for human Glucocorticoid Receptor (GR) (AID 2282978).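 Also: activators score as hits since higher reporter transcript over DMSO is fitted.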 The settings on record: HepG2 Attagene TRANS GR reporter, mRNA transcription. In short, it runs like this:
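Fluorescent capillary-electrophoresis quantitation of reporter mRNA is the readout, taken 24 h after dosing human HepG2 cells carrying transiently transfected GAL4-UAS reporter units activated by chimeric NR-GAL4 fusions; activity scored as induction over DMSO.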

Assay [10] has as its target Oxysterols receptor LXR-beta (Homo sapiens) (UniProt P55055). The assay is described as follows: ATG_LXRb_TRANS: Attagene TRANS-FACTORIAL HepG2 Assay for human Liver X Receptor beta (LXRb) (AID 2282981). The settings on record: HepG2 Attagene TRANS GAL4-LXRb reporter, mRNA. A digest of the protocol: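 After 24 h chemical treatment of transfected HepG2 cells carrying exogenous NR-Gal4 chimeras, reporter mRNA was quantified by fluorescent RT-PCR and capillary electrophoresis; activity taken as increase over DMSO controls.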

Assay [11] concerns the target Hepatocyte nuclear factor 4-alpha (Homo sapiens) (UniProt P41235). The assay is described as follows: ATG_HNF4a_TRANS: Attagene TRANS-FACTORIAL HepG2 Assay for human Hepatocyte Nuclear Factor 4 alpha (HNF4a) (AID 2282982). The settings on record: HepG2 HNF4a transactivation reporter, mRNA readout. A digest of the protocol:
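Activity of an exogenous HNF4a–Gal4 fusion scored as induced GAL4-UAS reporter transcripts after 24 h chemical exposure of transfected human HepG2 cells. Read-out via RT-PCR with 6-FAM labelling and capillary electrophoresis; rise over DMSO baseline.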

A short description of assay [12]: ATG_M_06_TRANS: Attagene TRANS-FACTORIAL HepG2 Assay for M06 Transcription Factor (Internal Marker) (AID 2282983). Conditions: HepG2 Attagene TRANS M06 internal marker reporter. A digest of the protocol: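 mRNA levels of a reporter transcript, quantified as FAM fluorescence on capillary electrophoresis, served as readout. HepG2 cells expressing exogenous GAL4-chimera reporter constructs were exposed for 24 h. Gain of signal over DMSO was evaluated.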

Assay [13] has as its target Nuclear receptor subfamily 4 group A member 2 (Homo sapiens) (UniProt P43354). The assay is described as follows: ATG_NURR1_TRANS: Attagene TRANS-FACTORIAL HepG2 Assay for human Nuclear Receptor Related Protein 1 (NURR1) (AID 2282985). Conditions: HepG2 Attagene TRANS reporter, mRNA readout. A digest of the protocol: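 Reporter transcript induction, measured by RT-PCR with fluorescent labelling, HpaI digestion and capillary electrophoresis, after 24 hr dosing of human HepG2 cells transiently expressing an exogenous NR-Gal4 fusion with GAL4-UAS-driven reporters; DMSO as baseline.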

The target of assay [14] is Transcriptional activator Myb (Homo sapiens) (UniProt P10242). The assay is described as follows: ATG_Myb_CIS: Attagene CIS-FACTORIAL HepG2 Assay for human Myeloblastosis (Myb) Proto-Oncogene Transcription Factor (AID 2282986; active = hit-call score of the fitted dose curve at least 0.9, where 1 is the maximum; inactive = score below 0.9). Conditions: HepG2 Attagene CIS-FACTORIAL Myb reporter transcription; actives raise or lower the signal. A digest of the protocol: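 Reporter transcript levels, quantified by fluorescent RT-PCR and capillary electrophoresis, serve as the read-out. Transfected HepG2 cells carrying cis-promoter reporter units are dosed for 24 hours, and curves are fitted bidirectionally against DMSO controls.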
Transcriptional activator Myb (Homo sapiens), sequence (P10242 whole entry, looked up): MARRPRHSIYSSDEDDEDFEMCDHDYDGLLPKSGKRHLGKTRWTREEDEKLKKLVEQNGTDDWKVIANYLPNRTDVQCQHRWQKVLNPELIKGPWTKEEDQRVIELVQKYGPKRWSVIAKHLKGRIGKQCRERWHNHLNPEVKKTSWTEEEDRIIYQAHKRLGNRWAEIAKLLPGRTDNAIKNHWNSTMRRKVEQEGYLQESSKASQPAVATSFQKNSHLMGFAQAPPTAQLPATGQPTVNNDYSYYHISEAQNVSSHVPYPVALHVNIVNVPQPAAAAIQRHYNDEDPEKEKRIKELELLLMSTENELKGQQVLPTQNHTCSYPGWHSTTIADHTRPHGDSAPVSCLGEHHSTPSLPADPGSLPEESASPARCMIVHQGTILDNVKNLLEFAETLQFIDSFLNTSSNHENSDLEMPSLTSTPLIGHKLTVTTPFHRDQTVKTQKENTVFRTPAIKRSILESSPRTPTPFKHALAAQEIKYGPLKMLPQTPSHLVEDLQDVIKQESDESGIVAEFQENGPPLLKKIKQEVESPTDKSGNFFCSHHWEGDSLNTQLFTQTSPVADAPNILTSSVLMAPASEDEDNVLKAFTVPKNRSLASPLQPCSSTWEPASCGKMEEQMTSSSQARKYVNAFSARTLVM

The target in assay [15] is Bile acid receptor (Homo sapiens) (UniProt Q96RI1). The experiment in a line: ATG_FXR_TRANS: Attagene TRANS-FACTORIAL HepG2 Assay for Farnesoid X Receptor (FXR) (AID 2282979).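 Also: hits raise reporter mRNA above DMSO so AC50 marks FXR activation.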 The settings on record: HepG2 Attagene TRANS FXR-GAL4 reporter transcription. In short, it runs like this:
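HepG2 cells were transiently transfected with GAL4-UAS reporters driven by chimeric NR-Gal4 proteins and dosed for 24 h. Reporter mRNA was quantified by RT-PCR, fluorescent labelling, HpaI digestion and capillary electrophoresis, with gain of signal scored versus DMSO.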

The nature of assay [16]: ATG_M_32_TRANS: Attagene TRANS-FACTORIAL HepG2 Assay for M32 Transcription Factor (Internal Marker) (AID 2282984). Conditions: HepG2 Attagene TRANS M32 internal marker reporter. In short, it runs like this: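 Internal background reporter in transfected HepG2: after 24 h chemical exposure, RNA reverse-transcribed, reporter cDNA amplified, fluorescently labelled and HpaI-cut, then sized by capillary electrophoresis. Gain of signal fitted against DMSO control.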

Assay [17] is described as follows: ATG_VDRE_CIS: Attagene CIS-FACTORIAL HepG2 Assay for human Vitamin D Receptor Element (VDRE) (AID 2282968; active = hit-call score of the fitted dose curve at least 0.9, where 1 is the maximum; inactive = score below 0.9). Conditions: HepG2 VDRE cis-reporter transcription, actives raise or lower the signal. A digest of the protocol: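 Readout is VDRE-driven reporter mRNA reflecting endogenous factor activity in human HepG2 cells, sampled 24 h post-dose. Quantification used labelled RT-PCR products separated by capillary electrophoresis; bidirectional analysis relative to DMSO.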

Values joined by “and” are separate entries in the source; they are usually repeats but may differ in a detail not shown here. Identical values can stand only once. Records with an inconclusive call do not appear. The source holds several records for some structures; these can differ, active in one and inactive in another. Active and inactive are the calls of the source. The calls were made as follows, unless noted: active = hit-call score of the fitted dose curve at least 0.9, where 1 is the maximum; inconclusive = response in the unintended direction; inactive = score below 0.9.

Glucocorticoid receptor (Homo sapiens), sequence (P04150 whole entry, looked up, the tested form may be a part): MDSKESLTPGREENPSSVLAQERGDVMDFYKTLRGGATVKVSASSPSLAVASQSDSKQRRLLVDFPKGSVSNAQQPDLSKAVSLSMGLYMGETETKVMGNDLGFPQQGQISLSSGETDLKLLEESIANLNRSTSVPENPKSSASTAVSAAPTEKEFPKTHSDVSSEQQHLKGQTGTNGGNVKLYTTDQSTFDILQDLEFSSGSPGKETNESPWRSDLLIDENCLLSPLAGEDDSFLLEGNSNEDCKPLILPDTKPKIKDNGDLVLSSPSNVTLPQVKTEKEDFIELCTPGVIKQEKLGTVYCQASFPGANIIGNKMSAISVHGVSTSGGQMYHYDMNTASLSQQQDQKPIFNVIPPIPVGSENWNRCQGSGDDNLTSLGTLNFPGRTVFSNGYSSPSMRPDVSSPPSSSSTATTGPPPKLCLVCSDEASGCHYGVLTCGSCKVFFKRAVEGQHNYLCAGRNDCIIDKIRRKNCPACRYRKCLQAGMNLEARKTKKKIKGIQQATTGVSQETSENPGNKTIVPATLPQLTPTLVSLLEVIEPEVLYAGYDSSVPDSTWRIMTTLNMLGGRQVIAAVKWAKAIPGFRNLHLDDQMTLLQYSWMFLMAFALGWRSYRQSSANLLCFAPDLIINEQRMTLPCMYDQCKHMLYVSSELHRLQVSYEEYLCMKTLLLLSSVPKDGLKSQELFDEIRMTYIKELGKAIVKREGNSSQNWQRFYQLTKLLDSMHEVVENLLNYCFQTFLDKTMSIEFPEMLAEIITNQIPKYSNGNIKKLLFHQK
Nuclear receptor subfamily 4 group A member 2 (Homo sapiens), sequence (P43354 whole entry, looked up, the tested form may be a part): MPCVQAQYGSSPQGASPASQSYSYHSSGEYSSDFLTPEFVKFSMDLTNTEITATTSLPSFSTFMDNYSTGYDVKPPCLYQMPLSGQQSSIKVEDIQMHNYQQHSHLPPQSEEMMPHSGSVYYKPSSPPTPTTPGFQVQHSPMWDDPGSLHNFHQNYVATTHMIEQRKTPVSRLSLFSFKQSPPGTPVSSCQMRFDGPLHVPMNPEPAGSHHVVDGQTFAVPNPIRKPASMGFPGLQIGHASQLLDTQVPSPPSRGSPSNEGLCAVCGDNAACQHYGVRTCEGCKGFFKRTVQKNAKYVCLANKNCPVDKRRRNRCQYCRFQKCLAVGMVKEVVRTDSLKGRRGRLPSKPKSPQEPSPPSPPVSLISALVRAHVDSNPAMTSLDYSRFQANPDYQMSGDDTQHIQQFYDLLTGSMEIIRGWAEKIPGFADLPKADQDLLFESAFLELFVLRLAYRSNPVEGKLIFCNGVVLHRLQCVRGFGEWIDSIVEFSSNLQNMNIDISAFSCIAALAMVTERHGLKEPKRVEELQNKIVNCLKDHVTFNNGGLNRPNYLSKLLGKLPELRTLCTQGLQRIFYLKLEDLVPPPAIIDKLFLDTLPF
Nuclear receptor subfamily 1 group I member 3 (Homo sapiens), sequence (Q14994 whole entry, looked up, the tested form may be a part): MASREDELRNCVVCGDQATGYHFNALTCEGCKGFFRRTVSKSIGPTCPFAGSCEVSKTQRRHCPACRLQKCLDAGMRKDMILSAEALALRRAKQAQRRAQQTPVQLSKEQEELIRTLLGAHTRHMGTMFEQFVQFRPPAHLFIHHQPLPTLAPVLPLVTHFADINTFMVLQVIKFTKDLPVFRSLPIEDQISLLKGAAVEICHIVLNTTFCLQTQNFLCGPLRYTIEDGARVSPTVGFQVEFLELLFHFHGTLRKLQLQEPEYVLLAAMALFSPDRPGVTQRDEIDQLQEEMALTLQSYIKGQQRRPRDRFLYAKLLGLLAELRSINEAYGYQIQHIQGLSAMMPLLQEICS
Steroid hormone receptor ERR1 (Homo sapiens), sequence (P11474 whole entry, looked up, the tested form may be a part): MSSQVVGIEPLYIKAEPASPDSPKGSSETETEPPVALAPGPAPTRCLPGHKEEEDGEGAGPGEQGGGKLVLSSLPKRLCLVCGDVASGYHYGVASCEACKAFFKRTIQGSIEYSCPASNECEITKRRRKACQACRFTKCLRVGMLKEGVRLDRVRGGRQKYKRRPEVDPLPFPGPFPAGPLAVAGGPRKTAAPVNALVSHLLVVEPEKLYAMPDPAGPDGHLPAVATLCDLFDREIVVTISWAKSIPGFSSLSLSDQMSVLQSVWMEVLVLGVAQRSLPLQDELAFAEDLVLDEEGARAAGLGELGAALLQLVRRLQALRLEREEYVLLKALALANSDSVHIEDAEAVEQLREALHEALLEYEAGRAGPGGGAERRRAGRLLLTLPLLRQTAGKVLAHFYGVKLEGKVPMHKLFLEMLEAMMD
Oxysterols receptor LXR-beta (Homo sapiens), sequence (P55055 whole entry, looked up, the tested form may be a part): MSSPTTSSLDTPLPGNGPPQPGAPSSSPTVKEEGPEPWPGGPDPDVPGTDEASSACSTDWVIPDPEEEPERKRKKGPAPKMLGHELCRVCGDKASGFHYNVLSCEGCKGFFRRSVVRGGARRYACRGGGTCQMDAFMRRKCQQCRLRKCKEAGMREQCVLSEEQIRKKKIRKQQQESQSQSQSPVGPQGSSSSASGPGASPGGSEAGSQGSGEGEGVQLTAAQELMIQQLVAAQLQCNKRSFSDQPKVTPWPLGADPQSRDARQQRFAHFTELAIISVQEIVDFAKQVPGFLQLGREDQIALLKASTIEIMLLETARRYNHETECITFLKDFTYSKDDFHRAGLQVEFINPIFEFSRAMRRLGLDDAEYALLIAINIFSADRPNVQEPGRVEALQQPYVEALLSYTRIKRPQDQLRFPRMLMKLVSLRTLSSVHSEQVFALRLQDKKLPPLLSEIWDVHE
Estrogen-related receptor gamma (Homo sapiens), sequence (P62508 whole entry, looked up, the tested form may be a part): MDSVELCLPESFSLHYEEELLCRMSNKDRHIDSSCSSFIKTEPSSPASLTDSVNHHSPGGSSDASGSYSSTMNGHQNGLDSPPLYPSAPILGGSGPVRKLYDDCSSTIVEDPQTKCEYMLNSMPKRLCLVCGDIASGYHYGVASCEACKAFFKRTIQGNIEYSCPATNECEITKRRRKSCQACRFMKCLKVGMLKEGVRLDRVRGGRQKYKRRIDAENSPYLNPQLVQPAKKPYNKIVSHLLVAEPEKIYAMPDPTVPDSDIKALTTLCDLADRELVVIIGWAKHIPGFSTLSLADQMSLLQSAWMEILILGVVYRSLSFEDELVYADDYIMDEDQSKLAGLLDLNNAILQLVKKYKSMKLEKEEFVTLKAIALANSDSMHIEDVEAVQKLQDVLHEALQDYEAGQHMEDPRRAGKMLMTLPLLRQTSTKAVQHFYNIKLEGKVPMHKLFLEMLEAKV
X-box-binding protein 1 (Homo sapiens), sequence (P17861 whole entry, looked up, the tested form may be a part): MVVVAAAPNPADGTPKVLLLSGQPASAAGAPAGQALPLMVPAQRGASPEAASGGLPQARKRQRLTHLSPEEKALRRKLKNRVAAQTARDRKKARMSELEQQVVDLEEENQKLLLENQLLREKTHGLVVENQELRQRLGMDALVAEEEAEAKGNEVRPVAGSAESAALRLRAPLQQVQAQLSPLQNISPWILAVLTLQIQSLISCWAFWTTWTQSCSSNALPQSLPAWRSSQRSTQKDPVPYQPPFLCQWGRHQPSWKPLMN
Hepatocyte nuclear factor 4-alpha (Homo sapiens), sequence (P41235 whole entry, looked up, the tested form may be a part): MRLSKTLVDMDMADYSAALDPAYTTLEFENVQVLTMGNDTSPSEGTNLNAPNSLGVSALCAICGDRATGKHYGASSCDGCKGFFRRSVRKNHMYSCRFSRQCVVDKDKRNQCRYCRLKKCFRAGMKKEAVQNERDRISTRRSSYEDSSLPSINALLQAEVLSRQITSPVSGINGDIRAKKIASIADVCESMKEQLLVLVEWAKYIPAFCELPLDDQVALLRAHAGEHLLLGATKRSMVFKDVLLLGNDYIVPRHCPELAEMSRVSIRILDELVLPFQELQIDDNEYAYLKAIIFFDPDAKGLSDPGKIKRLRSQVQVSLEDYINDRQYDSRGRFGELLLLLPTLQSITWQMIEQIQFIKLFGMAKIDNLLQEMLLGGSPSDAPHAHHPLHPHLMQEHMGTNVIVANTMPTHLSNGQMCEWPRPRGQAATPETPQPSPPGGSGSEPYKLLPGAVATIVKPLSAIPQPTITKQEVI
Bile acid receptor (Homo sapiens), sequence (Q96RI1 whole entry, looked up, the tested form may be a part): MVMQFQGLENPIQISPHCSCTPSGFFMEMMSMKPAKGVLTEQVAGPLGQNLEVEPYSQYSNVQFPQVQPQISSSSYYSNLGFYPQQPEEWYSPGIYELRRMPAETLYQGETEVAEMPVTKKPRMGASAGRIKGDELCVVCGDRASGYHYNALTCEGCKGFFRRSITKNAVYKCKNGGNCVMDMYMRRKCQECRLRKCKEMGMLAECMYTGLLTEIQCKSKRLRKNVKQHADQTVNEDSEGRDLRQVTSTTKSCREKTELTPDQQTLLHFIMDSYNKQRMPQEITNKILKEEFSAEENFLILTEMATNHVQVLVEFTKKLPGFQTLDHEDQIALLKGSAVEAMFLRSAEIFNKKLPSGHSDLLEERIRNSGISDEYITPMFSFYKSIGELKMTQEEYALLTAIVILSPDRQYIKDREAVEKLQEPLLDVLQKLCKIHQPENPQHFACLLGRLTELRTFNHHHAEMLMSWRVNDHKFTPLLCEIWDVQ

Take `O=C(O)C(F)(F)C(F)(F)C(F)(F)C(F)(F)C(F)(F)C(F)(F)C(F)(F)C(F)(F)C(F)(F)F`: the AC50 was 61.9 µM (active) in assay [1]; 48.9 µM (active) and 14.6 µM (active) in assay [2]; 50.8 µM (active) and 50 µM (active) in assay [5]; 12.9 µM (active) in [13]. Further, the outcome in [1], in assay [2], in assay [3], in assay [4], in [5] and in assay [6] was inactive. In addition, the outcome in [7], in assay [8], in [9], in [10], in assay [11] and in [12] was inactive. Besides, the call in [13] and in assay [14] was inactive.

In the case of `CC(C)(c1ccccc1)c1ccc(O)cc1`, the result in assay [1], in assay [2], in assay [3], in assay [5], in assay [6] and in assay [7] was inactive. Also, the call in [9], in assay [15], in assay [10], in [12], in [16] and in assay [13] was inactive. In assay [14], the compound was called inactive. For the same compound, the half-maximal activity concentration (AC50) in [5] is 52.7 µM (active) and 52.2 µM (active); in [15], 48.9 µM (active); in assay [14] it was 51.8 µM (active).

On to `CN(C)CCO`, for which the compound was called inactive in [1], in assay [2], in [3], in assay [4], in assay [5] and in [6]. The call in assay [7], in [8], in assay [9], in assay [10], in [11] and in assay [12] was inactive. The call in [13] and in assay [14] was inactive.

`Nc1ccc(-c2ccc(N)cc2)cc1`: the outcome in [1], in assay [2], in assay [17], in [3], in [5] and in assay [7] was inactive. Moreover, the compound was called inactive in [9], in assay [11], in assay [12] and in assay [14].

As for `Clc1ccc(C(Cl)(Cl)Cl)cc1`, the compound was classed as inactive in assay [1], in assay [2], in [4], in [5], in [7] and in assay [9]. The compound was classed as inactive in assay [10], in assay [12] and in [14].

As to `O=C(NC(=O)c1cc(F)c(F)cc1Cl)Nc1cc(F)ccc1N1CCC(C(=O)O)CC1`, the compound was classed as inactive in [1], in assay [2], in [5], in [6], in assay [7] and in [9]. The result in assay [10], in [11], in assay [13] and in [14] was inactive.

Regarding `CC(C)C(=O)OCC(C)(C)C(OC(=O)C(C)C)C(C)C` (stereo unspecified), the outcome in assay [1], in [2], in assay [3], in [5], in [6] and in [7] was inactive. Also, the result in [10], in assay [13] and in [14] was inactive.
